In the supplement of paper PMC4466140:

Columns and labels:
Test in all cases: SPOT peptide array binding signal intensity (averaged, normalized) (arbitrary units (background-subtracted, floor 0; scale differs between SH3 domains)); higher = stronger binding of the SH3 domain to the peptide
AgAbp1 = biological target: AgAbp1
Procedure, shortened: (§1)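 GST-fused SH3 domains, from four yeast species, were produced in E. coli BL21(DE3) and captured on glutathione Sepharose. Membranes of cellulose carrying synthetic 15-mer peptides, in which cysteines had been replaced by serines, were exposed to each domain at 10 μg/ml overnight at 4°C in TBS-based blocking buffer. After anti-GST antibody, an HRP anti-mouse secondary and luminol, spots were imaged and quantified using Genespotter. Binding signal is normalized and background-subtracted spot intensity, averaged over replicates, in arbitrary units that differ between domains.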

AgBbc1 = biological target: AgBbc1
Procedure, shortened: as §1

AgBem1-D1 = biological target: AgBem1-D1
Procedure, shortened: as §1

AgBzz1-D1 = biological target: AgBzz1-D1
Procedure, shortened: as §1

AgBzz1-D2 = biological target: AgBzz1-D2
Procedure, shortened: as §1

AgCyk3 = biological target: AgCyk3
Procedure, shortened: as §1

AgFus1 = biological target: AgFus1
Procedure, shortened: as §1

AgHof1 = biological target: AgHof1
Procedure, shortened: as §1

AgHse1 = biological target: AgHse1
Procedure, shortened: as §1

AgLsb1 = biological target: AgLsb1
Procedure, shortened: as §1

AgLsb4 = biological target: AgLsb4
Procedure, shortened: as §1

AgMyo5 = biological target: AgMyo5
Procedure, shortened: as §1

AgNbp2 = biological target: AgNbp2
Procedure, shortened: as §1

AgRvs167 = biological target: AgRvs167
Procedure, shortened: as §1

AgSho1 = biological target: AgSho1
Procedure, shortened: as §1

AgSla1-D1-D2 = biological target: AgSla1-D1-D2
Procedure, shortened: as §1

AgSla1-D3 = biological target: AgSla1-D3
Procedure, shortened: as §1

CaAbp1-D1 = biological target: CaAbp1-D1
Procedure, shortened: as §1

CaAbp1-D2 = biological target: CaAbp1-D2
Procedure, shortened: as §1

CaBbc1 = biological target: CaBbc1
Procedure, shortened: as §1

CaBem1-D1 = biological target: CaBem1-D1
Procedure, shortened: as §1

CaBzz1-D1 = biological target: CaBzz1-D1
Procedure, shortened: as §1

CaBzz1-D2 = biological target: CaBzz1-D2
Procedure, shortened: as §1

CaCyk3 = biological target: CaCyk3
Procedure, shortened: as §1

CaFus1 = biological target: CaFus1
Procedure, shortened: as §1

CaHof1 = biological target: CaHof1
Procedure, shortened: as §1

CaHse1 = biological target: CaHse1
Procedure, shortened: as §1

CaLsb1 = biological target: CaLsb1
Procedure, shortened: as §1

CaLsb4 = biological target: CaLsb4
Procedure, shortened: as §1

CaMyo5 = biological target: CaMyo5
Procedure, shortened: as §1

CaNbp2 = biological target: CaNbp2
Procedure, shortened: as §1

CaRvs167 = biological target: CaRvs167
Procedure, shortened: as §1

CaRvs167-3 = biological target: CaRvs167-3
Procedure, shortened: as §1

CaSho1 = biological target: CaSho1
Procedure, shortened: as §1

CaSla1-D1-D2 = biological target: CaSla1-D1-D2
Procedure, shortened: as §1

CaSla1-D3 = biological target: CaSla1-D3
Procedure, shortened: as §1

ScAbp1 = biological target: ScAbp1
Procedure, shortened: as §1

ScBbc1 = biological target: ScBbc1
Procedure, shortened: as §1

ScBem1-D1 = biological target: ScBem1-D1
Procedure, shortened: as §1

ScBzz1-D1 = biological target: ScBzz1-D1
Procedure, shortened: as §1

ScBzz1-D2 = biological target: ScBzz1-D2
Procedure, shortened: as §1

ScCyk3 = biological target: ScCyk3
Procedure, shortened: as §1

ScFus1 = biological target: ScFus1
Procedure, shortened: as §1

ScHof1 = biological target: ScHof1
Procedure, shortened: as §1

ScHse1 = biological target: ScHse1
Procedure, shortened: as §1

ScLsb1 = biological target: ScLsb1
Procedure, shortened: as §1

ScLsb2 = biological target: ScLsb2
Procedure, shortened: as §1

ScLsb3 = biological target: ScLsb3
Procedure, shortened: as §1

ScLsb4 = biological target: ScLsb4
Procedure, shortened: as §1

ScMyo3 = biological target: ScMyo3
Procedure, shortened: as §1

ScMyo5 = biological target: ScMyo5
Procedure, shortened: as §1

ScNbp2 = biological target: ScNbp2
Procedure, shortened: as §1

ScPex13 = biological target: ScPex13
Procedure, shortened: as §1

ScRvs167 = biological target: ScRvs167
Procedure, shortened: as §1

ScSho1 = biological target: ScSho1
Procedure, shortened: as §1

ScSla1-D1-D2 = biological target: ScSla1-D1-D2
Procedure, shortened: as §1

ScSla1-D3 = biological target: ScSla1-D3
Procedure, shortened: as §1

SpAbp1-D1 = biological target: SpAbp1-D1
Procedure, shortened: as §1

SpBbc1 = biological target: SpBbc1
Procedure, shortened: as §1

SpBzz1-D1 = biological target: SpBzz1-D1
Procedure, shortened: as §1

B1: unnamed (peptide)
chain: PLQSKIPMLPSRRTM
**Q.** B1 was tested. Which “SPOT peptide array binding signal intensity” value (AgAbp1) did it give?
**A.** 98.5

**Q.** And the “SPOT peptide array binding signal intensity” value (AgBbc1)?
**A.** 267

**Q.** And the “SPOT peptide array binding signal intensity” value (AgBem1-D1)?
**A.** 26.5

**Q.** What about the “SPOT peptide array binding signal intensity” value (AgBzz1-D1) of the same binder?
**A.** 48

**Q.** And the “SPOT peptide array binding signal intensity” value (AgBzz1-D2)?
**A.** 9

**Q.** And the “SPOT peptide array binding signal intensity” value (AgCyk3)?
**A.** 3

**Q.** What about the “SPOT peptide array binding signal intensity” value (AgFus1) of the same binder?
**A.** 98.5

**Q.** And the “SPOT peptide array binding signal intensity” value (AgHof1)?
**A.** 211

**Q.** What about the “SPOT peptide array binding signal intensity” value (AgHse1) of the same binder?
**A.** 300

**Q.** What about the “SPOT peptide array binding signal intensity” value (AgLsb1) of the same binder?
**A.** 555

**Q.** What about the “SPOT peptide array binding signal intensity” value (AgLsb4) of the same binder?
**A.** 4990

**Q.** What about the “SPOT peptide array binding signal intensity” value (AgMyo5) of the same binder?
**A.** ≤ 0

**Q.** And the “SPOT peptide array binding signal intensity” value (AgNbp2)?
**A.** 302

**Q.** What about the “SPOT peptide array binding signal intensity” value (AgRvs167) of the same binder?
**A.** 483

**Q.** And the “SPOT peptide array binding signal intensity” value (AgSho1)?
**A.** 131

**Q.** And the “SPOT peptide array binding signal intensity” value (AgSla1-D1-D2)?
**A.** 28

**Q.** What about the “SPOT peptide array binding signal intensity” value (AgSla1-D3) of the same binder?
**A.** 6.5

**Q.** And the “SPOT peptide array binding signal intensity” value (CaAbp1-D1)?
**A.** 470

**Q.** And the “SPOT peptide array binding signal intensity” value (CaAbp1-D2)?
**A.** 342

**Q.** What about the “SPOT peptide array binding signal intensity” value (CaBbc1) of the same binder?
**A.** 694

**Q.** And the “SPOT peptide array binding signal intensity” value (CaBem1-D1)?
**A.** 10.5

**Q.** And the “SPOT peptide array binding signal intensity” value (CaBzz1-D1)?
**A.** 274

**Q.** And the “SPOT peptide array binding signal intensity” value (CaBzz1-D2)?
**A.** 224

**Q.** What about the “SPOT peptide array binding signal intensity” value (CaCyk3) of the same binder?
**A.** 18.5

**Q.** What about the “SPOT peptide array binding signal intensity” value (CaFus1) of the same binder?
**A.** 897

**Q.** And the “SPOT peptide array binding signal intensity” value (CaHof1)?
**A.** 1

**Q.** And the “SPOT peptide array binding signal intensity” value (CaHse1)?
**A.** 195

**Q.** And the “SPOT peptide array binding signal intensity” value (CaLsb1)?
**A.** 18.2

**Q.** And the “SPOT peptide array binding signal intensity” value (CaLsb4)?
**A.** 5220

**Q.** And the “SPOT peptide array binding signal intensity” value (CaMyo5)?
**A.** 30

**Q.** And the “SPOT peptide array binding signal intensity” value (CaNbp2)?
**A.** 881

**Q.** What about the “SPOT peptide array binding signal intensity” value (CaRvs167) of the same binder?
**A.** 1060

**Q.** What about the “SPOT peptide array binding signal intensity” value (CaRvs167-3) of the same binder?
**A.** 4

**Q.** And the “SPOT peptide array binding signal intensity” value (CaSho1)?
**A.** 400

**Q.** What about the “SPOT peptide array binding signal intensity” value (CaSla1-D1-D2) of the same binder?
**A.** 1030

**Q.** And the “SPOT peptide array binding signal intensity” value (CaSla1-D3)?
**A.** 332

**Q.** And the “SPOT peptide array binding signal intensity” value (ScAbp1)?
**A.** 34.5

**Q.** What about the “SPOT peptide array binding signal intensity” value (ScBbc1) of the same binder?
**A.** 246

**Q.** And the “SPOT peptide array binding signal intensity” value (ScBem1-D1)?
**A.** 2

**Q.** And the “SPOT peptide array binding signal intensity” value (ScBzz1-D1)?
**A.** ≤ 0

**Q.** What about the “SPOT peptide array binding signal intensity” value (ScBzz1-D2) of the same binder?
**A.** 27

**Q.** And the “SPOT peptide array binding signal intensity” value (ScCyk3)?
**A.** 9

**Q.** And the “SPOT peptide array binding signal intensity” value (ScFus1)?
**A.** 218

**Q.** What about the “SPOT peptide array binding signal intensity” value (ScHof1) of the same binder?
**A.** 79

**Q.** And the “SPOT peptide array binding signal intensity” value (ScHse1)?
**A.** 127

**Q.** What about the “SPOT peptide array binding signal intensity” value (ScLsb1) of the same binder?
**A.** 287

**Q.** And the “SPOT peptide array binding signal intensity” value (ScLsb2)?
**A.** 629

**Q.** And the “SPOT peptide array binding signal intensity” value (ScLsb3)?
**A.** 5990

**Q.** And the “SPOT peptide array binding signal intensity” value (ScLsb4)?
**A.** 2850

**Q.** What about the “SPOT peptide array binding signal intensity” value (ScMyo3) of the same binder?
**A.** ≤ 0

**Q.** And the “SPOT peptide array binding signal intensity” value (ScMyo5)?
**A.** ≤ 0

**Q.** And the “SPOT peptide array binding signal intensity” value (ScNbp2)?
**A.** 760

**Q.** And the “SPOT peptide array binding signal intensity” value (ScPex13)?
**A.** 945

**Q.** What about the “SPOT peptide array binding signal intensity” value (ScRvs167) of the same binder?
**A.** 2220

**Q.** And the “SPOT peptide array binding signal intensity” value (ScSho1)?
**A.** 586

**Q.** What about the “SPOT peptide array binding signal intensity” value (ScSla1-D1-D2) of the same binder?
**A.** 999

**Q.** What about the “SPOT peptide array binding signal intensity” value (ScSla1-D3) of the same binder?
**A.** 514

**Q.** And the “SPOT peptide array binding signal intensity” value (SpAbp1-D1)?
**A.** 149

**Q.** And the “SPOT peptide array binding signal intensity” value (SpBbc1)?
**A.** 14

**Q.** What about the “SPOT peptide array binding signal intensity” value (SpBzz1-D1) of the same binder?
**A.** 953
